Measurements taken from PubChem BioAssay (Tox21).
Values joined by “and” are separate entries in the source; they are usually repeats but may differ in a detail not shown here. Equal values may be shown once. Records with an inconclusive call do not appear. A call without a number means that no potency is given here. Active and inactive are the calls of the source. Calls follow the shape of the dose curve; as a rule, active = well fitted inhibition curve with a large enough effect in the repeat runs; inconclusive = weak or mixed curves; inactive = flat fitted curve, though single readings scatter.

Target: Voltage-gated inwardly rectifying potassium channel KCNH2 (Homo sapiens) (UniProt Q12809)
Sequence (Q12809 whole entry, looked up): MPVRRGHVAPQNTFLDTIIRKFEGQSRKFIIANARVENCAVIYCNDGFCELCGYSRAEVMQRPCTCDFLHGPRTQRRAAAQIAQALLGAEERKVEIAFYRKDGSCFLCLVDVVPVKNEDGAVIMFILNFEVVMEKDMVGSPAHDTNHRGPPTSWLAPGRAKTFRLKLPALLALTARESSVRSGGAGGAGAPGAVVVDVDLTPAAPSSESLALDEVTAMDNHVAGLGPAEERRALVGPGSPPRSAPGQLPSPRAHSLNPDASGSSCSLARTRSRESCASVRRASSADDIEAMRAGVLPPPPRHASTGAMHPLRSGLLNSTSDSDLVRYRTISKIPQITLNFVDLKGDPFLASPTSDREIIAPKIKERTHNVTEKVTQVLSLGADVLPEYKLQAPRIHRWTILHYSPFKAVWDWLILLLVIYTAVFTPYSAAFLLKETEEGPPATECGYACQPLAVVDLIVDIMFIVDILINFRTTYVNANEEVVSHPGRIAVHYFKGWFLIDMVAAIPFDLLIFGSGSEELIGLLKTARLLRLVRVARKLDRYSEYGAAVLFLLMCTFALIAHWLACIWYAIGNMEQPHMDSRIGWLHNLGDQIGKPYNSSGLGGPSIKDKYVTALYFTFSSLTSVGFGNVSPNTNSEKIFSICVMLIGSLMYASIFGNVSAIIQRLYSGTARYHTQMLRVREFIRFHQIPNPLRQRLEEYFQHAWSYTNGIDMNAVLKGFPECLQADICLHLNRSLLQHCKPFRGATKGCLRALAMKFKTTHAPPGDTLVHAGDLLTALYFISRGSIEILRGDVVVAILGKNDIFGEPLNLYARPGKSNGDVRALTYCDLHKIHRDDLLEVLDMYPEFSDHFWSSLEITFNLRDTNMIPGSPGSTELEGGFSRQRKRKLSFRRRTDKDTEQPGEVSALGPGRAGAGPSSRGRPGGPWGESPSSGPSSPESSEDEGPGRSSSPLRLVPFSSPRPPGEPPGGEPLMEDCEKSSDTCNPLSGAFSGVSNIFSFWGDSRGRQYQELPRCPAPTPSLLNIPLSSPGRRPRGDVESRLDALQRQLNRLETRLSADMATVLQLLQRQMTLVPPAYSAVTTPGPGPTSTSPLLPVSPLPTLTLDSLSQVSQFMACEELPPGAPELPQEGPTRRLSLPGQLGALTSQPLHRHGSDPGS
Assay: Human Ether-a-go-go-Related Gene (hERG) channel small molecule antagonists: fluorescence cell-based qHTS assay (AID 1671200); also: nearly all actives have a fitted effect of over 50% in size
Conditions: hERG-U2OS cells, FluxOR thallium flux fluorescence; series mostly up to 76.8 µM; activity change, negative = inhibition: at the top concentration
Text: National Center for Advancing Translational Sciences [NCATS]
U.S. Environmental Protection Agency [EPA]
National Institutes of Environmental Health Sciences [NIEHS]
National Toxicology Program [NTP]
U.S. Food and Drug Administration [FDA]
Mutations in the hERG channel cause Long QT (LQT) syndrome. LQT syndrome is a cardiac disorder which can cause ventricle arrhythmia and sudden death. Additionally, compounds which block the hERG channel can cause acquired LQT syndrome. Several FDA approved drugs have been removed from the market due to their hERG blocking activity. A cell-based hERG channel inhibition assay can be used to screen chemical compounds that inhibit hERG channel. This assay measures hERG channel activity using thallium ions as surrogate ions to measure potassium into the cells.
Tox21 Assay Protocol Summary:
hERG-U2OS cells were resuspended in culture medium and dispensed into 1536-well, black wall/clear-bottom plates at 1000cells/well/3uL using a Multidrop Combi dispenser (Thermo Fisher, Waltham, MA). After plates were incubated at 37 C overnight, 3 uL of Loading Buffer provided by FluxOR II Potassium Ion Channel Assay kit (Thermo, Carlsbad, CA) was added to each well. The assay plates were then incubated at room temperature in the dark for 1h. […] After the assay plates were incubated at room temperature for 10 min, 1 uL of Stimulus Buffer provided by FluxOR II Potassium Ion Channel Assay kit was added into each well and fluorescence intensity (480nm excitation/540nm emission) was continuously measured for 2 min at 1 second intervals using a Functional Drug Screening System (FDSS) 7000EX kinetic plate reader (Hamamatsu, Japan).
Potency is read from the fitted curve at half-maximal effect.

How did the Potency turn out when `Cc1ncc([N+](=O)[O-])n1CCO` was run?
The Potency was “inactive”.

With `COc1cccc(O)c1O` as the compound, how does the “activity change, negative = inhibition” value read?
Its value is 1.64% (inactive).

With `CCCCCCCC(=O)OCC(COC(=O)CCCCCCC)OC(=O)CCCCCCC` as the compound, how does the Potency read?
Its Potency is “inactive”.

`Nc1ccc2c(c1)CN1C(=O)c3ccccc3C1=N2` was tested. Which activity change, negative = inhibition did it give?
Its activity change, negative = inhibition is 0.308% [at 15.8 µM] (inactive).

`CN(N=O)C(=O)N[C@@H]1[C@@H](O)[C@H](O)[C@@H](CO)O[C@@H]1O` was tested. Which Potency did it give?
The Potency was “inactive”.

For `O=C1O[C@H]([C@@H](O)CO)C(O)=C1O`, which Potency is on record?
Its Potency is “inactive”.

Which Potency does the source give for `CN(C)C(=O)Nc1ccc(Cl)c(Cl)c1` here?
Its Potency is “inactive”.

Which Potency does the source give for `CN(C)C(=S)SC(=S)N(C)C` here?
The Potency was “inactive”.

With `Nc1ccc(O)c([N+](=O)[O-])c1` as the compound, how does the “activity change, negative = inhibition” value read?
The value was 0.537% (inactive).

Which Potency does the source give for `Cc1ccc(S(=O)(=O)O)cc1` here?
Its Potency is “inactive”.

How did the Potency turn out when `COc1ccc2cc(S(=O)(=O)N[C@H](CC(=O)N[C@H](Cc3ccc(CN4[C@H](C)CCC[C@@H]4C)cc3)C(=O)N(C)C(C)C)c3ccc4c(c3)OCO4)ccc2c1` was run?
Its Potency is 7.34 µM (active).

For `COc1ccc(CN(CCN(C)C)c2ccccn2)cc1`, which Potency is on record?
Its Potency is 21.7 µM (active) and 20.1 µM (active).

How did the Potency turn out when `CC(C)NCC(O)c1ccc(O)c(O)c1` (stereo not given) was run?
Its Potency is “inactive”.

How did the “activity change, negative = inhibition” value turn out when `CCN(Cc1c(F)cccc1Cl)c1c([N+](=O)[O-])cc(C(F)(F)F)cc1[N+](=O)[O-]` was run?
The value was -4.04% (inactive).

For `O=c1[nH]cnc2c1ncn2[C@H]1CC[C@@H](CO)O1`, which Potency is on record?
Its Potency is “inactive”.

For `C=C1CC[C@H](O)C/C1=C\C=C1/CCC[C@]2(C)[C@@H]([C@H](C)CCCC(C)C)CC[C@@H]12`, which “activity change, negative = inhibition” value is on record?
The value was -12.5% (inactive).

`CCOC(N)=O` was tested. Which Potency did it give?
The Potency was “inactive”.

For `COc1ccc2c(c1)c(CC(=O)O)c(C)n2C(=O)c1ccc(Cl)cc1`, which Potency is on record?
Its Potency is “inactive”.

For `O=CC(=O)c1ccccc1`, which “activity change, negative = inhibition” value is on record?
Its value is 1.03% (inactive).

How did the Potency turn out when `CCCCCCCCCCCC[N+](C)(C)Cc1ccccc1` was run?
The Potency was 1.08 µM (active) and 1.5 µM (active) and 1.07 µM (active).

Which Potency does the source give for `CC(C)C(=O)Nc1ccc([N+](=O)[O-])c(C(F)(F)F)c1` here?
Its Potency is “inactive”.

`NS(=O)(=O)O` was tested. Which Potency did it give?
The Potency was “inactive”.

Which Potency does the source give for `COc1ccc(C(Cl)=C(c2ccc(OC)cc2)c2ccc(OC)cc2)cc1` here?
The Potency was “inactive”.

Which Potency does the source give for `C=C(C)C(=O)OCC(C)O` (stereo not given) here?
The Potency was “inactive”.

How did the Potency turn out when `CCCCNC(=O)NS(=O)(=O)c1ccc(C)cc1` was run?
Its Potency is “inactive”.

How did the Potency turn out when `Cc1cn([C@H]2C=C[C@@H](CO)O2)c(=O)[nH]c1=O` was run?
The Potency was “inactive”.

How did the “activity change, negative = inhibition” value turn out when `CCc1nc(N)nc(N)c1-c1ccc(Cl)cc1` was run?
The value was -17.9% [at 35.3 µM] (inactive).

With `CC1(C)O[C@@H]2C[C@H]3[C@@H]4CCC5=CC(=O)C=C[C@]5(C)[C@@]4(F)[C@@H](O)C[C@]3(C)[C@]2(C(=O)CO)O1` as the compound, how does the Potency read?
The Potency was “inactive”.

With `Nc1ccc([N+](=O)[O-])cc1O` as the compound, how does the “activity change, negative = inhibition” value read?
The value was 0.654% (inactive).

With `F[B-](F)(F)F` as the compound, how does the Potency read?
The Potency was “inactive”.

How did the Potency turn out when `CCN(CC)C(=O)c1cccc(C)c1` was run?
Its Potency is “inactive”.

Which Potency does the source give for `C/C=C/C=C/C(=O)O` here?
Its Potency is “inactive”.

With `Oc1ccccc1` as the compound, how does the Potency read?
Its Potency is “inactive”.

With `CC(=O)Nc1c(I)c(NC(C)=O)c(I)c(C(=O)O)c1I` as the compound, how does the Potency read?
The Potency was “inactive”.

How did the Potency turn out when `O=C1NS(=O)(=O)c2ccccc21` was run?
The Potency was “inactive”.

How did the Potency turn out when `Nc1c2c(nc3ccccc13)CCCC2` was run?
Its Potency is “inactive”.

With `CCOc1ccc(NC(C)=O)cc1` as the compound, how does the Potency read?
The Potency was “inactive”.

Which Potency does the source give for `Cc1ncc([N+](=O)[O-])n1C` here?
The Potency was “inactive”.

How did the Potency turn out when `CNNCc1ccc(C(=O)NC(C)C)cc1` was run?
Its Potency is “inactive”.

With `CN(C)CCOC(C)(c1ccccc1)c1ccccn1` (stereo not given) as the compound, how does the Potency read?
The Potency was “inactive”.
